Experimental data from PubChem BioAssay.
Active and inactive are the calls of the source. Unless noted, no rule for the calls is given here.

Legend:
[1] = anti-His antibody binders, primary screen, artefact control for SMM control protein annotation, biochemical, small-molecule microarray, 635 nm fluorescence (AID 1128); settings: anti-His Alexa647 antibody binding, higher = more signal;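 also: score merges feature fluorescence with signal-to-noise for each printed compound spot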
[2] = test system: Human papillomavirus type 1a E7 protein (residues 1-88); assay: HPV1a E7 small-molecule binders, primary screen, biochemical, small-molecule microarray, residues 1-88, 635 nm (AID 1129); settings: small-molecule microarray binding, fluorescence 635 nm; higher = more signal
[3] = target: Focal adhesion kinase 1 (Homo sapiens) (UniProt Q05397); assay: small-molecule microarray binders of FAK, primary screen, biochemical, 635/667 nm fluorescence, BSA, DTT (AID 1130); settings: PTK2 binding, 635 nm fluorescence, higher = more signal;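 also: composite of spot emission at 667 nm and signal to noise over triplicate slides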
[4] = test system: Fibrinogen (Alexa647-labelled); assay: fibrinogen binders on compound microarrays, profiling panel, artefact control for SMM control-protein annotation, biochemical, small-molecule microarray, 635/667 nm fluorescence (AID 1131); settings: fibrinogen-A647 binding fluorescence, higher = more signal;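 also: z-score merges 667 nm fluorescence with per-spot signal-to-noise over triplicate slides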
[5] = target: Follistatin (Homo sapiens) (UniProt P19883); assay: follistatin binders on small-molecule microarrays, primary screen, biochemical, small-molecule microarray, 635/667 nm fluorescence (AID 1132); settings: FST binding, 635 nm fluorescence, higher = more signal
[6] = target: Fibroblast growth factor 2 (Homo sapiens) (UniProt P09038); assay: FGF2 binders on small-molecule microarrays, primary screen, biochemical, small-molecule microarray, 635/667 nm fluorescence (AID 1133); settings: small-molecule microarray binding, FGF2, fluorescence 635/667; higher = more signal
[7] = mitochondrial membrane potential change in A549 cells, profiling panel, cell-based, JC-1 fluorescence, basal, 24 h, 100 nL (AID 1138); settings: higher = more signal;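 also: A549 lung adenocarcinoma cells under basal conditions with no added stimulus; test concentration not given here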
[8] = test system: Lefty1; assay: Lefty1 binders on small-molecule microarrays, primary screen, biochemical, small-molecule microarray, 635/667 nm fluorescence (AID 1139); settings: small-molecule microarray binding, fluorescence 635/667; higher = more signal
[9] = test system: wheat germ agglutinin (Triticum aestivum), Alexa647-labelled; assay: wheat germ agglutinin binders on compound microarrays, profiling panel, artefact control for SMM control-protein annotation, biochemical, small-molecule microarray, 635/667 nm fluorescence (AID 1140); settings: WGA-A647 binding, 635 nm fluorescence, higher = more signal;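 also: score merges 667 nm feature emission with signal to noise over triplicate slides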
[10] = target: Luciferin 4-monooxygenase (Photinus pyralis) (UniProt P08659); assay: firefly luciferase enzyme inhibitors, primary screen, biochemical, luminescence, purified enzyme, 2006 set (AID 1141); settings: SteadyGlo luminescence, 30 min, higher = more signal, called active from +8 up or from −8 down;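 also: cell-free assay with purified firefly luciferase at 100 ng per well in PBS; test concentration not given here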
[11] = test system: Wnt5a (protein binding on small-molecule microarray); assay: Wnt5a binders on small-molecule microarray, primary screen, biophysical, 635/667 nm fluorescence (AID 1142); settings: 635 nm fluorescence, higher = more signal;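 also: fluorescence read at 667 nm with signal to noise per printed feature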
[12] = cell viability in Huh7 cells, primary screen, cytotoxicity control for HCV replication inhibitor project, CellTiter-Glo luminescence, basal, 48 h (AID 1143); settings: Huh7 HCV replicon, higher = more signal, called active from +8 up or from −8 down;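 also: Huh7 hepatoma cells carrying a hepatitis C replication reporter with no stimulus; test concentration not given here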
[13] = P. aeruginosa biofilm formation inhibitors, primary screen, PAO1 strain, BacTiter-Glo luminescence, LB-PBS (AID 1144); settings: 12 h, higher = more signal
[14] = CREB reporter modulators without forskolin, primary screen, cell-based, PC12, CRE-LacZ reporter, unstimulated (AID 1145); settings: no forskolin, luminescence, 4.5 h, higher = more signal, called active from +8 up or from −8 down
[15] = CREB reporter modulators under forskolin, primary screen, cell-based, PC12, CRE-LacZ reporter, forskolin-stimulated (AID 1146); settings: luminescence, 4.5 h, higher = more signal, called active from +8 up or from −8 down;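 also: PC12 cells with 6xCRE LacZ reporter stimulated by forskolin 10 µM; beta-galactosidase reporter signal reflecting CREB driven transcription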
[16] = target: Streptavidin (Streptomyces avidinii) (UniProt P22629); assay: streptavidin binders on small-molecule microarray, primary screen, artefact control for SMM compound annotation, biophysical, 635/667 nm fluorescence (AID 1147); settings: streptavidin binding, higher = more signal;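 also: signal reflects streptavidin binding to arrayed compounds as a control protein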
[17] = small-molecule binders of probe aInhba, primary screen, biochemical, small-molecule microarray, 635/667 nm fluorescence (AID 1148); settings: higher = more signal;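 also: score merges 667nm spot fluorescence with signal-to-noise for antibody binding to printed compounds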
[18] = target: Torsin-1A (Homo sapiens) (UniProt O14656); assay: torsin A binders from cell lysate, primary screen, small-molecule microarray, wild-type, 635/667 nm (AID 1149); settings: COS7 hTOR1A-WT lysate, 635 nm fluorescence, higher = more signal
[19] = target: Torsin-1A (Homo sapiens) (UniProt O14656); assay: small-molecule binders of mutant TOR1A in lysate, primary screen, cell lysate, small-molecule microarray, COS7 lysate, 635/667 nm fluorescence (AID 1150); settings: COS7 hTOR1A mutant lysate, 635 nm fluorescence, higher = more signal;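 also: score pools 667 nm emission and signal to noise measuring lysate protein binding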
[20] = test system: Sonic hedgehog protein (Shh); assay: small-molecule binders of Shh protein, primary screen, biochemical, small-molecule microarray, 635/667 nm fluorescence (AID 1151); settings: small-molecule microarray binding, 635 nm fluorescence; higher = more signal;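 also: Shh protein binding to compounds spotted on small-molecule microarray slides; score combines spot fluorescence intensity with signal-to-noise across triplicate slides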

Follistatin (Homo sapiens), sequence (P19883 whole entry, looked up): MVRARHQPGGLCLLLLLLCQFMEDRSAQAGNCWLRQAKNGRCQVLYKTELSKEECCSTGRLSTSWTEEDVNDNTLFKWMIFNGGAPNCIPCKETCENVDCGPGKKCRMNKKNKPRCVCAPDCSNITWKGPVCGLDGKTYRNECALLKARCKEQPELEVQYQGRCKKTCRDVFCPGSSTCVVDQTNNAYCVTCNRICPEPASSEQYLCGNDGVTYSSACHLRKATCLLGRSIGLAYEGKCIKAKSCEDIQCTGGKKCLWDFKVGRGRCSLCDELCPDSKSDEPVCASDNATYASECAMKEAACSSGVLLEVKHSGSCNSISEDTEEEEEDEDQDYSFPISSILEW
Focal adhesion kinase 1 (Homo sapiens), sequence (Q05397 whole entry, looked up): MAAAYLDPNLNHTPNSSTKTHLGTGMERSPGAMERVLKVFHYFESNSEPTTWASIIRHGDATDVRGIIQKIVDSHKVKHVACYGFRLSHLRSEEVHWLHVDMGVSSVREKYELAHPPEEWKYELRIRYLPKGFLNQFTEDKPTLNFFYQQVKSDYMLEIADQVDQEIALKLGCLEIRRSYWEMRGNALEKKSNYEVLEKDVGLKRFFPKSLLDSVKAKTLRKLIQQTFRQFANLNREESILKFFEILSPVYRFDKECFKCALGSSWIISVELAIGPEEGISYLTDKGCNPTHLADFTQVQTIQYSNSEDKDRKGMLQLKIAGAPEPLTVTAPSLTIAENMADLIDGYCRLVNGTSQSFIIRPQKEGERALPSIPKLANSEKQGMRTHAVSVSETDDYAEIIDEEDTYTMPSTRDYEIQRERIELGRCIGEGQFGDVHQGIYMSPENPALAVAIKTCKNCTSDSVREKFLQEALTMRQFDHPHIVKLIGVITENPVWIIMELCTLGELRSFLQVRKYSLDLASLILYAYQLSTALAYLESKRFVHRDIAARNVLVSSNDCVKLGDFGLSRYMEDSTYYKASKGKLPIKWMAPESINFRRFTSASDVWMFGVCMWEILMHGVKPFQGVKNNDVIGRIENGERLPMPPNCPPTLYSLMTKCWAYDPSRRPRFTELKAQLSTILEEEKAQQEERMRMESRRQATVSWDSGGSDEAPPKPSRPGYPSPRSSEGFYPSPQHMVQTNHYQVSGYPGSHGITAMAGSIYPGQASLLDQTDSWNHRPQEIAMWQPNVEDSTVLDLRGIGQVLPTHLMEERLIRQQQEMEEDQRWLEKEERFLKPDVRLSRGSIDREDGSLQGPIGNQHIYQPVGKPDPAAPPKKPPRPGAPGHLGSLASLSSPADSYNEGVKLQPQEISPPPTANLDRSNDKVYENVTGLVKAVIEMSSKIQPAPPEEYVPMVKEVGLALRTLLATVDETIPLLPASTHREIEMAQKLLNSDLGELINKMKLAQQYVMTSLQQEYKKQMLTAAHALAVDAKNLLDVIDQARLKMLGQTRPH
Streptavidin (Streptomyces avidinii), sequence (P22629 whole entry, looked up): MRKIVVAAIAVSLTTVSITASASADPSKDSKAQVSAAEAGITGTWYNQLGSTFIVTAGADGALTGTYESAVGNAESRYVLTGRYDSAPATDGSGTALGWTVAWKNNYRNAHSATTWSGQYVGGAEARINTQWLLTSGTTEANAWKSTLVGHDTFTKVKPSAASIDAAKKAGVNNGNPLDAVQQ
Torsin-1A (Homo sapiens), sequence (O14656 whole entry, looked up): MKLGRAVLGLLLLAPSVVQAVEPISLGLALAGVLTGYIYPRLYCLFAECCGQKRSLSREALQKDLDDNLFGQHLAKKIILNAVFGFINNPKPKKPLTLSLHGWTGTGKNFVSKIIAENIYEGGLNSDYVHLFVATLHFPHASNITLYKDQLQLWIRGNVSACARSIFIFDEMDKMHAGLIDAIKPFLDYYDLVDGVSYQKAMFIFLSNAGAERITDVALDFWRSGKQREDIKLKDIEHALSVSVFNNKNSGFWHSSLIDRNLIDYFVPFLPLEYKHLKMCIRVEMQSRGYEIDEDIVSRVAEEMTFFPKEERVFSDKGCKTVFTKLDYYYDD
Fibroblast growth factor 2 (Homo sapiens), sequence (P09038 whole entry, looked up): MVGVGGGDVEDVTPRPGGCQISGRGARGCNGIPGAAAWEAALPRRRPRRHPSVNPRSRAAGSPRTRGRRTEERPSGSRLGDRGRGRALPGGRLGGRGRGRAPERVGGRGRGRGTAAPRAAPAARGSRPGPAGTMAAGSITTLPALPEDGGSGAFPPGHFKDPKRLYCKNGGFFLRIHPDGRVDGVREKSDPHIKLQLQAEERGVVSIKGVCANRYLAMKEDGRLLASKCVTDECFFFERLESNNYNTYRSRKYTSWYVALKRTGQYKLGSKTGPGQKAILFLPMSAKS
Luciferin 4-monooxygenase (Photinus pyralis), sequence (P08659 whole entry, looked up): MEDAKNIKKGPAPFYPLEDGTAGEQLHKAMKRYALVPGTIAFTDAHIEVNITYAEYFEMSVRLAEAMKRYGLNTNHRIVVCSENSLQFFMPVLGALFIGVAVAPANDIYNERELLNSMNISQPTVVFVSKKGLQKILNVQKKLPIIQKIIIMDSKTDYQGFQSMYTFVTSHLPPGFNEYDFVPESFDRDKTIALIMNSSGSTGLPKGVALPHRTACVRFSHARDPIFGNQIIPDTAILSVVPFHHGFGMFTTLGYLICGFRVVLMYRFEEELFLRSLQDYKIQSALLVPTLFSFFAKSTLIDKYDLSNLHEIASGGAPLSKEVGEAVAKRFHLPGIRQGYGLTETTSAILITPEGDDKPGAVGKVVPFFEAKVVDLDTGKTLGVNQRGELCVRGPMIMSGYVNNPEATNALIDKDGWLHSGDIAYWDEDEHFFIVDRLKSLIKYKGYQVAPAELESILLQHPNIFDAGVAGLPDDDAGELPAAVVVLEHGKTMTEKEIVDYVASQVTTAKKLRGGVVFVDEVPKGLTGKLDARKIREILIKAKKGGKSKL

| SMILES | composite z-score [1] | composite z-score [2] | composite z-score [3] | composite z-score [4] | composite z-score [5] | composite z-score [6] | z-score [7] | composite z-score [8] | composite z-score [9] | z-score [10] | composite z-score [11] | z-score [12] | z-score [13] | z-score [14] | z-score [15] | composite z-score [16] | composite z-score [17] | composite z-score [18] | composite z-score [19] | composite z-score [20] |
| --- | --- | --- | --- | --- | --- | --- | --- | --- | --- | --- | --- | --- | --- | --- | --- | --- | --- | --- | --- | --- |
| Cc1ccc(S(=O)(=O)N2[C@@H](c3ccccc3)C(C(=O)O)=CC[C@H]2c2ccc(C#N)cc2)cc1 | 1.58 | 1.31 | 0.447 | 0.992 | 0.0793 | -0.413 | -1.38 | -0.388 | 1.05 | 0.654 (inactive) | 0.111 | -0.478 (inactive) | -0.236 (inactive) | -0.275 (inactive) | -0.551 (inactive) | 0.0546 | -0.148 | 0.834 | 2.1 | -0.133 |
| O=C1C2C=CC(C(O)c3cccs3)N(Nc3ccccc3)C2C(=O)N1c1ccccc1 (stereo not given) | -0.0476 | -0.741 | 0.948 | 0.183 | 0.761 | -0.473 | -0.4 | -0.289 | 0.253 | -0.802 (inactive) | 0.114 | -2.55 (inactive) | -0.991 (inactive) | -0.136 (inactive) | 0.592 (inactive) | 0.195 | -0.0604 | -0.372 | -0.629 | 0.0003 |
| C=CC[C@]1(C(=O)NCc2ccccc2)COC(c2ccc(OCCCO)cc2)=N1 | 0.16 | -0.0156 | -0.19 | 0.295 | -0.431 | -0.87 | 1.03 | -0.95 | 1.02 | -0.218 (inactive) | 0.602 | -3.63 (inactive) | 0.271 (inactive) | 1.38 (inactive) | -0.505 (inactive) | -0.479 | 0.0503 | 0.29 | 1.52 | -0.88 |
